Experimental findings from ChEMBL document CHEMBL3988442, “University of Dundee, Small-Polar-MMV Screening Library” (2021) are described below.

Each structure is given as a SMILES string. For some of these results: Potency and affinity values are given separately.

Parameters in all cases: scale not given: direction of the effect not stated beside the values
For assay [1], the target named is Protein translocase subunit SecA (Escherichia coli (strain K12)) (UniProt P10408). In words: Assay to Identify E. coli SecA ATPase Inhibitors. To be noted: 30 µM. It counts as functional.
Sequence of Protein translocase subunit SecA (Escherichia coli (strain K12)) (P10408 whole entry): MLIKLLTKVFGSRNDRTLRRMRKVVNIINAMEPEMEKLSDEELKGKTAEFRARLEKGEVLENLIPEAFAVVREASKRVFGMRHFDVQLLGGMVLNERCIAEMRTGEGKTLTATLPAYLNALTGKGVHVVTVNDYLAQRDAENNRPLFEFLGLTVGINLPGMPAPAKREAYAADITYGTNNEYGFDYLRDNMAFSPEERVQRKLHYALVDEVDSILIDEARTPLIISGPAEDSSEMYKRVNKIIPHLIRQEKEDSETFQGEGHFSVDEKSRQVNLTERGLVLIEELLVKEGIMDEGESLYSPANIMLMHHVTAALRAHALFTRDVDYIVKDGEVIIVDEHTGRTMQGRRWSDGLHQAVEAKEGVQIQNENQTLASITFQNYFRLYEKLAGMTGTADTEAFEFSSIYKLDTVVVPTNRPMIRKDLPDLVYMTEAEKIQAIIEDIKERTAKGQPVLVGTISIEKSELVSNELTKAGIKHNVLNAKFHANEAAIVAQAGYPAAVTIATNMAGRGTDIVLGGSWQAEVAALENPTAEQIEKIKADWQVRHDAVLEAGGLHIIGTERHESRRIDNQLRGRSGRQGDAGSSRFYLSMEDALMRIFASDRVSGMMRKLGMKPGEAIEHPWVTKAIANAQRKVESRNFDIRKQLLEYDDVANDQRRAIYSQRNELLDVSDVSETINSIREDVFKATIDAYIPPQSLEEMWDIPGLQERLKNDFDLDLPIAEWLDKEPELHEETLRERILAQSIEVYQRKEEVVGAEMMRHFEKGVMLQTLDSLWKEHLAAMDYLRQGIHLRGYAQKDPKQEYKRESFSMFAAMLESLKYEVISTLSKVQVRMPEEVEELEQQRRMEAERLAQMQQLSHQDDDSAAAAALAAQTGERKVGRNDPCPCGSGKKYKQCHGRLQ
Assay [2] has as its target T1, Ubiquitin-activating enzyme e1, putative (Leishmania donovani (strain BPK282A1)) (UniProt E9BSI1).
T1 sequence (whole entry): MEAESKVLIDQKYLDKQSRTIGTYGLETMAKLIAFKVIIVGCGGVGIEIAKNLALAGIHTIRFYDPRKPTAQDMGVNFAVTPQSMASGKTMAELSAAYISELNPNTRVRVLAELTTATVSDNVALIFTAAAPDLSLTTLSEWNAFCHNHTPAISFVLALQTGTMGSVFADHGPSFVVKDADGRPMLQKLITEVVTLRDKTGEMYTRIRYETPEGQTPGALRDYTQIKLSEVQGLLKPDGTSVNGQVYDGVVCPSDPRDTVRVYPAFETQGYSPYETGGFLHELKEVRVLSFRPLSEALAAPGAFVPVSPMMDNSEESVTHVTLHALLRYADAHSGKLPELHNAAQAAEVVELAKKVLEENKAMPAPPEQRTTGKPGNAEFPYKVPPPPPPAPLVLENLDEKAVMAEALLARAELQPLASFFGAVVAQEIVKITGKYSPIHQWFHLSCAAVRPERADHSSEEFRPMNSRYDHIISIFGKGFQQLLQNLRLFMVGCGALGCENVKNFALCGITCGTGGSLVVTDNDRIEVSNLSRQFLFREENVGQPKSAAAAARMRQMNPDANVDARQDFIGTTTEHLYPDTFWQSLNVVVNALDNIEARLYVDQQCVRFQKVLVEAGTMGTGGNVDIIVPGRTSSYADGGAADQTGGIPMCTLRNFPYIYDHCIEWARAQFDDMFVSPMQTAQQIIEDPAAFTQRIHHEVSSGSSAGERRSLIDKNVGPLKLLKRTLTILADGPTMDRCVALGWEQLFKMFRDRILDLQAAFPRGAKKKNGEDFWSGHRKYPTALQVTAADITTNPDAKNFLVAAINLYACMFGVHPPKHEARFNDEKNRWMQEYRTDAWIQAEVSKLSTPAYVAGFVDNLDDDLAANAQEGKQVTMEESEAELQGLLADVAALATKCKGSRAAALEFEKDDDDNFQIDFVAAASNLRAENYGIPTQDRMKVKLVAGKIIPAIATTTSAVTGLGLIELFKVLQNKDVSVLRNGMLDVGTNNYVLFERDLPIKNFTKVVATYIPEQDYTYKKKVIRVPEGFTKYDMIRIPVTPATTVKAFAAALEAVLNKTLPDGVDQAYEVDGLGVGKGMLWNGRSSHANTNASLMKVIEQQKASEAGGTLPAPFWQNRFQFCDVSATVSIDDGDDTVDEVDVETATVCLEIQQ
The assay is described as follows: Leishmania donovani Ubiquitin Activating Enzyme (LdE1). It counts as functional. To be noted: 30 µM.

The target in assay [3] is AMP-activated protein kinase, AMPK (Homo sapiens) (UniProt P54646+O43741+P54619+Q9UGJ0+Q9Y478+Q13131+Q9UGI9). The assay is described as follows: AMP-dependent Kinase enzyme assay. An in vitro enzyme assay that detects ADP turnover that is directly proportional to AMPK activity. This uses naive AMPK that is activated during the assay with MK-8722. The settings on record: 30 µM. It counts as functional.

In assay [4] the target is Sialic acid-binding Ig-like lectin 9 (Homo sapiens) (UniProt Q9Y336). The assay is described as follows: Hs-Siglec9 ALPHAscreen SOP 20170721. To be noted: 10 µM.
Sequence of Sialic acid-binding Ig-like lectin 9 (Homo sapiens) (Q9Y336 whole entry): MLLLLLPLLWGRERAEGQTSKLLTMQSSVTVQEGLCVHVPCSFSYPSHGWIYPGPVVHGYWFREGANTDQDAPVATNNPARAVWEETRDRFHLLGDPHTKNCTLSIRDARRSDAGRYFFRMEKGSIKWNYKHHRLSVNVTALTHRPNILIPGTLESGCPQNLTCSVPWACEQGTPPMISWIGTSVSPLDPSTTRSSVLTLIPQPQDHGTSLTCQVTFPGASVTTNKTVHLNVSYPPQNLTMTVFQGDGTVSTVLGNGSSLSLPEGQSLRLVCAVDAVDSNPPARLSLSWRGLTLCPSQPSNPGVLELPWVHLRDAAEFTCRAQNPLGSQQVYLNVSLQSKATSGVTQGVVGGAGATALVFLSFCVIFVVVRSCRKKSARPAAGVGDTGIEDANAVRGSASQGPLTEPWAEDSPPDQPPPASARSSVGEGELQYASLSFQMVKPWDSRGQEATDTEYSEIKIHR
Assay [5] concerns Trypanosoma cruzi. In words: Trypanosoma cruzi phosphomannomutase and mannose-1-phosphate guanylyltransferase assay. It counts as functional. The settings on record: 10 µM.
In assay [6] the target is T2, Arginase-2, mitochondrial (Homo sapiens) (UniProt P78540).
T2 sequence (whole entry): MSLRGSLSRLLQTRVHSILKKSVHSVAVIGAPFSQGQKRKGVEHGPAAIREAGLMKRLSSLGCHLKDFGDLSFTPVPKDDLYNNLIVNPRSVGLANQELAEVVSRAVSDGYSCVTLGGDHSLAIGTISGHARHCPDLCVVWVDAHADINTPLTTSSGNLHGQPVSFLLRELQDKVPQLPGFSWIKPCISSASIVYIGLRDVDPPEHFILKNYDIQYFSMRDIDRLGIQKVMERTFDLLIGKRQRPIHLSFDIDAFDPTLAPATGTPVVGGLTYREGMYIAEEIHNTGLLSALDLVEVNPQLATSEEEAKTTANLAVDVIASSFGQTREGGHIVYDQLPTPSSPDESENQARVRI
In words: in vitro enzyme assay to detect the production of urea directly proportional to the activity of Arginase II. Note: in the data most compounds retested in dose-response had high values. It counts as functional. The settings on record: 33.3 µM.

Assay [7] deals with T3, Proteasome subunit beta (Trypanosoma cruzi) (UniProt O96673).
T3 sequence (whole entry): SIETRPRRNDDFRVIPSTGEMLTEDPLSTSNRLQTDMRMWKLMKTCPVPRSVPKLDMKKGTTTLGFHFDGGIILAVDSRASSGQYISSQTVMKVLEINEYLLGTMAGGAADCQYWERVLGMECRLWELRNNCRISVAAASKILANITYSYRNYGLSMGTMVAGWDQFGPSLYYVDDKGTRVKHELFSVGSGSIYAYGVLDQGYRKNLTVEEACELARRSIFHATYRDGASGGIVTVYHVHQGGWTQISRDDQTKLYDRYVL
In words: Trypanosoma cruzi proteasome chymotrypsin-like activity (TcProtChymo) assay. Note: in the data most compounds retested in dose-response had high values. It counts as functional. The settings on record: 9.37 µM.

For assay [8], the species on record is Homo sapiens. The assay is described as follows: To identify inhibition of the IFN signalling (Jak-Stat) pathway via expression of an eGFP reporter gene under the control of an IFN-stimulated response element (ISRE) containing MxA promoter. It counts as functional. To be noted: 30 µM. On the technique in general: Reporter assays use an easily measured gene product as a stand-in for the process of interest.

Assay [9] deals with T4, Tyrosyl-tRNA synthetase, putative (Trypanosoma cruzi (strain CL Brener)) (UniProt Q4DSP6).
T4 sequence (whole entry): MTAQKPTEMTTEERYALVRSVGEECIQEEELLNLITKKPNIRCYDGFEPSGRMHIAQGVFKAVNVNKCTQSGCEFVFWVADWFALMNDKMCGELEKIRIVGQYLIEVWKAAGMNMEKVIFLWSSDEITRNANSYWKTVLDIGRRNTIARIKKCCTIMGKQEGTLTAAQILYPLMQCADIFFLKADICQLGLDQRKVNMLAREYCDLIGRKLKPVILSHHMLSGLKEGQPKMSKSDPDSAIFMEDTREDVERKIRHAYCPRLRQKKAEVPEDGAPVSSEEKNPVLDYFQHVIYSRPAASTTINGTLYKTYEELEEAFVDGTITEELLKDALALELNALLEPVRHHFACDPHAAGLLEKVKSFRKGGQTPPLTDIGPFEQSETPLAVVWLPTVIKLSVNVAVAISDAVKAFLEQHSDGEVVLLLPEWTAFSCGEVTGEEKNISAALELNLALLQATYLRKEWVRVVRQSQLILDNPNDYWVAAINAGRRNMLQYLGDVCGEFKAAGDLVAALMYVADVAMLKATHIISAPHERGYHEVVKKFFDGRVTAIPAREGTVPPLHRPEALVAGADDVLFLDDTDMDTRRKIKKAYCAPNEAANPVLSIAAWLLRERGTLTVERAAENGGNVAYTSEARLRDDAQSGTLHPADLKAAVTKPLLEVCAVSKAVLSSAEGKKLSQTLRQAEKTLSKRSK
In words: Trypanosoma cruzi tyrosyl tRNA synthetase (TcYRS) _High Tyrosine SOP. Note: in the data most compounds retested in dose-response had high values. It counts as functional. To be noted: 30 µM.

Assay [10] has as its target T4, Tyrosyl-tRNA synthetase, putative (Trypanosoma cruzi (strain CL Brener)). The assay is described as follows: Trypanosoma cruzi tyrosyl tRNA synthetase (TcYRS) SOP. It counts as functional. To be noted: 30 µM.
Assay [11] deals with Chromo domain-containing protein 1 (Saccharomyces cerevisiae (strain ATCC 204508 / S288c) (Baker's yeast)) (UniProt P32657). In words: ScCHD-1 Enzyme Inhibition Assay. Note: in the data most compounds retested in dose-response had high values. It counts as functional. To be noted: 30 µM.
Sequence of Chromo domain-containing protein 1 (Saccharomyces cerevisiae (strain ATCC 204508 / S288c) (Baker's yeast)) (P32657 whole entry, the tested form may be a part): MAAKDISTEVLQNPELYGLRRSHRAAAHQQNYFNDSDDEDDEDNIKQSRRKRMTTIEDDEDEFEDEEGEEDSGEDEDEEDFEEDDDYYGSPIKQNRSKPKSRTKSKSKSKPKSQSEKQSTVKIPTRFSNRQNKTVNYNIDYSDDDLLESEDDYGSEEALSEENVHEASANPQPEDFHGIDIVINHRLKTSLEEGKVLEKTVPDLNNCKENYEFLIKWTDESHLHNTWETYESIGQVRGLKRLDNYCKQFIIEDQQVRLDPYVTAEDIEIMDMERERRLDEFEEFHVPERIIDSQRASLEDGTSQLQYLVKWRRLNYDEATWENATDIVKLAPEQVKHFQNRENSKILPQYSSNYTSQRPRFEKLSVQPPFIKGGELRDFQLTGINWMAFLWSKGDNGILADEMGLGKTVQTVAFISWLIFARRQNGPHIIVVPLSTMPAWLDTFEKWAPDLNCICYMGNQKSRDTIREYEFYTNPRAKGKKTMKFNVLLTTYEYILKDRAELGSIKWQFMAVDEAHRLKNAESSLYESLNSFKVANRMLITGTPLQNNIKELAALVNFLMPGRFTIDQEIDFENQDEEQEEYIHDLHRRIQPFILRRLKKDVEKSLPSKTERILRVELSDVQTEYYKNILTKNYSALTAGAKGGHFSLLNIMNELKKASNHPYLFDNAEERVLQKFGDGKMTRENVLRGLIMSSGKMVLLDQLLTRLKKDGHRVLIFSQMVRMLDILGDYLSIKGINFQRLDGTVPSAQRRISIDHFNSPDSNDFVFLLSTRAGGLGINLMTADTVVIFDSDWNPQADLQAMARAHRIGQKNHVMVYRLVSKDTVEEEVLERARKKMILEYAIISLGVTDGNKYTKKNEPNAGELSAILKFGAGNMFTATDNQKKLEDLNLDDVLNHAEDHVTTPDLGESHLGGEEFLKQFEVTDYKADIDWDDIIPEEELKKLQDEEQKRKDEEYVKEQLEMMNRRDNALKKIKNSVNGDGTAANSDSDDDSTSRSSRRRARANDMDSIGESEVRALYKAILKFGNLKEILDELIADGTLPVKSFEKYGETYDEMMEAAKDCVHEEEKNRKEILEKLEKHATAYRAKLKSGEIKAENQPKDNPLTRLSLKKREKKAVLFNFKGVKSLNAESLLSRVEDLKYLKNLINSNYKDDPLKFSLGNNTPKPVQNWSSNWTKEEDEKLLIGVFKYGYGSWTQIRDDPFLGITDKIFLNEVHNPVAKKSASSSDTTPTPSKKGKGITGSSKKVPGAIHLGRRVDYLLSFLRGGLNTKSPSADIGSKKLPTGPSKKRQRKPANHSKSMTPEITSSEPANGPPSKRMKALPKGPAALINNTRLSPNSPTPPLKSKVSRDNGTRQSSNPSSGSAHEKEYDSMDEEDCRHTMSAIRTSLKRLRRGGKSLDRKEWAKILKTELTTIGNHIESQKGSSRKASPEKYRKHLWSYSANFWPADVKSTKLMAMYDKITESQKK

As to `N#Cc1cn(C2CC2)c(=O)n(CC(O)c2ccccc2F)c1=O` (stereo unspecified), the Percent Effect in assay [1] is -3.42%; in assay [2], 21.1%; in [3], -2.46%; in [4], 7.51%; in assay [5], 6.58%; in [6], -1.15%. For the same molecule, the Percent Effect in assay [7] is 10.7%; in assay [8], 0.878%; in [9], 6.37%; in assay [10] it was 19.5%; in assay [11] it was -13.4%.
Consider `CC(=O)c1cccc(OCC(=O)NS(=O)(=O)c2ccc(C)s2)c1`, for which the Percent Effect in assay [1] is -6.93%; in assay [2], 12.7%; in assay [3] it was -2.86%; in assay [4], 9.9%; in assay [5], 4.63%; in assay [6], -4.56%. Besides, the Percent Effect was 3.85% in [7]; -8.7% in [8]; 3.45% in [9]; 13.9% in [10]; -6.95% in assay [11].
As to `COC(=O)c1ccc(N2CCN(CCC(=O)NC(N)=O)C(C)C2)cc1` (stereo unspecified), the Percent Effect in assay [1] was -5.21%; in assay [2], 15.8%; in [3], -4.81%; in assay [4] it was 0.77%; in assay [5], -5.51%; in assay [6], -0.719%. In addition, the Percent Effect is -2.45% in assay [7]; 5.46% in [8]; 5.42% in [9]; 13.6% in [10]; 2.67% in assay [11].
In the case of `C[C@H]1C[C@@H]2CCN(C(=O)c3ccncn3)C[C@H]2O1`, the Percent Effect in assay [1] was -5.91%; in assay [2], 0%; in assay [3], -1.04%; in [4], -0.649%; in [5] it was 1.56%; in assay [6], 2.08%. The Percent Effect in assay [7] is 1.27%; in [8] it was -2.6%; in assay [9] it was 5.94%; in [10] it was 8.54%; in assay [11], -3.12%.
`O=C(Nc1ccc(N2CCCC2)nc1)N1CCc2ccccc2C1`: the Percent Effect was -3.4% in assay [1]; 0% in [2]; -13.6% in assay [3]; 2.55% in assay [4]; -6.45% in [5]; 3.75% in assay [6]. For the same molecule, the Percent Effect stood at 20.7% in assay [7]; 7.01% in assay [8]; 15.8% in [9]; 18.3% in assay [10]; 0.41% in [11].
In the case of `COc1cccc(-c2nccnc2C2CCN(C(C)=O)CC2)c1`, the Percent Effect in assay [1] is -1.31%; in assay [2] it was 9.46%; in assay [3] it was 8.79%; in [4], -0.0533%; in assay [5], -0.593%; in assay [6], 1.16%. The Percent Effect in assay [7] is 15.1%; in assay [8], -0.133%; in [9], 3.23%; in assay [10], 14.3%; in assay [11], -14.9%.
In the case of `CNC(=O)[C@H]1C[C@@H]2CN(S(=O)(=O)c3ccccc3)C[C@@H]2N1C(C)=O`, the Percent Effect was -5.14% in [1]; 7.79% in assay [2]; 3.54% in assay [3]; 8.79% in assay [4]; 8.95% in [5]; 1.38% in assay [6]. For the same molecule, the Percent Effect came to 8.32% in assay [7]; 18.1% in [8]; 5.38% in assay [9]; 11.1% in assay [10]; 1.18% in assay [11].
Turning to `COc1ccccc1C(O)CNCc1c(C(C)C)nn(C)c1N(C)C` (stereo unspecified), the Percent Effect in assay [1] is -5.07%; in [2], 15.6%; in [3], -1.45%; in assay [4], 1.4%; in assay [5], 1.31%; in [6] it was 1.07%. The Percent Effect in assay [7] was 4.9%; in assay [8] it was -5.4%; in assay [9] it was 11.7%; in [10], 14.6%; in assay [11], -10.1%.
As to `O=S(=O)(CCNCc1ccc2c(c1)CCO2)N1CCOCC1`, the Percent Effect is -6.32% in assay [1]; -2.7% in assay [2]; -3.09% in assay [3]; 10.1% in assay [4]; -3.67% in assay [5]; -3.33% in assay [6]. The Percent Effect is 11.7% in [7]; -0.791% in [8]; -0.529% in assay [9]; -4.88% in assay [10]; -4.8% in [11].
Regarding `Cc1ccc2c(c1)c(CNC(=O)C1CCN(C(C)C)CC1)nn2C`, the Percent Effect was 2.34% in assay [1]; 5.41% in [2]; -3.84% in [3]; -0.447% in [4]; -0.579% in [5]; -2.38% in [6]. The Percent Effect in assay [7] is 12.9%; in [8], -16.3%; in assay [9] it was 4.76%; in assay [10] it was 14.6%; in assay [11], -3.28%.
`CCNC(=O)c1ncn2c1CN(C)S(=O)(=O)c1ccccc1-2`: the Percent Effect is 0.812% in [1]; 2.74% in [2]; 2.65% in [3]; 7.01% in assay [4]; -2.58% in [5]; -2% in [6]. Also, the Percent Effect in [7] is 14%; in assay [8], 11%; in assay [9], 1.04%; in assay [10], 6.17%; in [11], -0.402%.
